# Measured values: article PMC4336329 (PLoS ONE, 2015)
# Screen size: about 310,000 compounds; about 14,000 (4.5%) showed an effect of 50% or more. The effect is printed as a negative number. What follows is part of a selection rich in strong results, with near analogues and random picks from the rest.
# Molecular target: human ether-à-go-go-related gene (hERG) potassium channel (human, UniProt Q12809)
# Test: primary screen, population patch clamp on CHO cells stably expressing hERG; higher = less effect of the substance
# 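Further: peak tail current of the secondary pulse compared with the same well before compound.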
# human ether-à-go-go-related gene (hERG) potassium channel, sequence (Q12809 whole entry, looked up): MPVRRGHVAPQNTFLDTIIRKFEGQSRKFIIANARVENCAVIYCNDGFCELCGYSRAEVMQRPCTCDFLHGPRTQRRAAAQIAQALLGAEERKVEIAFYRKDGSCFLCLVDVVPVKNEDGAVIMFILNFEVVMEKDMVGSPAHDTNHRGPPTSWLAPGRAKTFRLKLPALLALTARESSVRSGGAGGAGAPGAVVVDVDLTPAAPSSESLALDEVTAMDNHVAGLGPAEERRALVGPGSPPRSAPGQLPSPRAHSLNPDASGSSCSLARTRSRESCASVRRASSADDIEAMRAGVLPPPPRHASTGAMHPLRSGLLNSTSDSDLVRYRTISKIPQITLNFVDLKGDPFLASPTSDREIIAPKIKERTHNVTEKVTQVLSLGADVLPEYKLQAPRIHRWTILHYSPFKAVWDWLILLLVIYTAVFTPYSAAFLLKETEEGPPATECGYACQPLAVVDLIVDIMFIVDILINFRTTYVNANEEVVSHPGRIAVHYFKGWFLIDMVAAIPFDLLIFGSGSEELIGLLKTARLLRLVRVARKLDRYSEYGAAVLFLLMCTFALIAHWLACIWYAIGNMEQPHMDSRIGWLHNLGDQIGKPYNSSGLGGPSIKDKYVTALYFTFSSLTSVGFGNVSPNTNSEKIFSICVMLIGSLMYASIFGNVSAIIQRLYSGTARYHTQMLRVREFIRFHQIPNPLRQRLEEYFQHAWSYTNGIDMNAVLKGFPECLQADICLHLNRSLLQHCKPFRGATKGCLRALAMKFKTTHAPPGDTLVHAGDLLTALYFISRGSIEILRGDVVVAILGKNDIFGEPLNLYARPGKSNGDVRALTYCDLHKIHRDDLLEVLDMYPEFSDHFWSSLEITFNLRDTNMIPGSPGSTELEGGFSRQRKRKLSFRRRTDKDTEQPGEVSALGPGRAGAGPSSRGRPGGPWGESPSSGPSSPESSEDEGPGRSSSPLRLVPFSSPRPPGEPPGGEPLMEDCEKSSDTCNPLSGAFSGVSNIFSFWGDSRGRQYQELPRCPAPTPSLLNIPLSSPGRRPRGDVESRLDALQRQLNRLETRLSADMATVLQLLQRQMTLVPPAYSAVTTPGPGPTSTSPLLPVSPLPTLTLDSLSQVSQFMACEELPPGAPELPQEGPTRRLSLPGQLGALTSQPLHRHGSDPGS
row,SMILES,"hERG current change (%, negative = inhibition) at 10uM [%]"
1,Cn1c(SCC(=O)N2CCCc3ccccc32)nnc1-c1c[nH]c2ccccc12,-10.2
2,Cc1oc2cc3c(C(=O)N4CCCCC4)c(C)oc3cc2c1C(=O)N1CCCCC1,5.17
3,COC(=O)CSc1nnc(CNS(=O)(=O)c2ccc(C)cc2)n1C,1.97
4,CCOC(=O)c1c(C)[nH]c(C)c1S(=O)(=O)NCC1CCN(Cc2cccc(F)c2)CC1,-1.69
5,COc1cccc(NC(=S)NNC(=O)c2ccccc2OC(F)F)c1,12.3
6,O=C(NCc1ccccn1)C1CCCN(S(=O)(=O)c2ccccc2)C1 (centres unmarked),10.9
7,O=C(NCCc1ccc(C(F)(F)F)cc1)C1CCC(=O)N(CCCc2ccccc2)C1 (centres unmarked),-50.2
8,CCNC(=S)N(CCc1ccccc1C)Cc1cc2cc(OC)c(OC)cc2[nH]c1=O,-22.3
9,COC(=O)C1=C(C)N(Cc2ccccc2)C(=NCc2ccccc2)N[C@H]1c1cccc(F)c1,-11.5
10,CC(C)C(=O)Nc1cccc(NC(=O)c2cc3ccccc3o2)c1,-22
11,COc1ccccc1NC(=S)N(CCN1CCCCCC1)Cc1cccs1,-55.3
12,Cc1c(NC(=O)COC(=O)/C=C/c2cccc(Br)c2)c(=O)n(-c2ccccc2)n1C,-15.8
13,CCCCNC(=S)N(C)/N=C/c1ccccc1F,2.14
14,COc1ccccc1NS(=O)(=O)c1cc2c(cc1C)NC(=O)CO2,-7.43
15,CN(c1ccccc1)S(=O)(=O)c1ccc(Cl)c(C(=O)OCC(=O)NCc2ccco2)c1,-25
16,CCN(CC)CCCNC(=O)c1csc(Nc2cccc3ccccc23)n1,-71.6
17,O=C(c1ccco1)c1cn(Cc2ccccc2)c2ccccc12,-6.75
18,COc1ccc(S(=O)(=O)Cc2ccc(C(=O)N3CCN(c4ccccc4F)CC3)o2)cc1,-52.8
19,Cc1cc(-c2ccc(C)c(S(=O)(=O)N3CCN(c4ccc([N+](=O)[O-])cc4)CC3)c2)on1,-67.8
20,Cc1ccc2ncnc(NCCCCCC(=O)O)c2c1.Cl,17.4
21,CCN(CC(=O)NCCc1ccc(Cl)cc1)Cc1nc2ccccc2c(=O)[nH]1,-53.3
22,O=C(c1cc(-c2ccc(Cl)cc2)on1)N1CCOCC1,-0.136

row,SMILES,"hERG current change (%, negative = inhibition) at 10uM [%]"
1,O=C(NCCSc1ncc(-c2ccc(F)cc2)[nH]1)c1ccco1,-37.1
2,COc1ccc(Cl)cc1S(=O)(=O)N1CCCC(C(=O)N2CCOCC2)C1 (centres unmarked),-69.4
3,O=C(CCN1CCCCO1)N1CCCC(N2CCN(c3ccc(F)cc3)CC2)C1 (centres unmarked),-11.2
4,Cc1ccc(CN2CCCCC2C(=O)Nc2ccc(Oc3cccnc3)cc2)o1 (centres unmarked),-19.4
5,C=CCn1c(CSc2nc3ccccc3s2)nnc1SCC(=O)NCc1ccccc1,-43.9
6,CN(C)C(=S)NC(=NCc1ccc([N+](=O)[O-])cc1)c1ccccc1,-90.7
7,CCOC(=O)c1cc2c(=O)n3ccccc3nc2n(CCOC)c1=NC(=O)c1ccncc1,-51.3
8,O=C(CN1CCCCCC1)Nc1ccccc1.O=C(O)C(=O)O,10.8
9,COc1ccccc1C(=O)C1CCCN(C(=O)c2ccccc2Cl)C1 (centres unmarked),10.4
10,O=C(COc1ccccc1)N1CCN(c2ncnc3c2cnn3-c2ccccc2)CC1,-73.6
11,OCCC1CN(Cc2nc3ccc(F)cc3[nH]2)CCN1C1CCCC1 (centres unmarked),-15.9
12,CC(=O)Nc1ccc(CN2CCN(c3cccc(C(F)(F)F)c3)CC2)cc1,-38
13,O=c1c2ccccc2nc(N2CCCC2)n1-c1ccccc1,10.7
14,CC1CCN(CC(=O)Nc2ccc(S(=O)(=O)N3CCC(C)CC3)cc2)CC1.Cl,-42.8
15,CC1CCCN(CC(=O)Nc2ccc(S(=O)(=O)N3CCCCC3)cc2)C1 (centres unmarked),-15.7
16,COc1ccc(OCc2nc(C#N)c(NCCCn3ccnc3)o2)cc1,-43.4
17,Brc1ccccc1OCCOc1cccc2cccnc12,14.1
18,COc1cc(OC)cc(-c2n[nH]c(=S)n2-c2ccc3c(c2)OCO3)c1,15.4
19,CCC(=NCc1ccccc1)C1=C(O)C(C(=O)OC)C(C)(C)CC1=O (centres unmarked),-17
20,CCn1nc(C)cc1C(=O)N1CCCC(C(=O)c2ccc(OC)cc2C)C1 (centres unmarked),3.32
21,Cc1cc(C)n(-c2ccc(C(=O)Nc3cccc([N+](=O)[O-])c3)cc2)n1,40.2
22,COc1ccc(OC)c(N=c2oc3cc(O)ccc3cc2C(N)=O)c1,3.97
